Experimental data: PubChem BioAssay (EPA / NIEHS)
Inconclusive results are not listed. The source made the active and inactive calls. The calls were made as follows, unless noted: active = hit-call score of the fitted dose curve at least 0.9, where 1 is the maximum; inactive = score below 0.9.

Experiments:
[1] = CCTE_Simmons_MITO_inhib_resp_rate: CCTE's HepG2 Seahorse XF Respirometric Screening Assay at Inhibited Respiratory State [full ETC block], Simmons Lab (AID 2284006); settings: actives raise or lower the signal
Outline: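 Compound injected onto HepG2 cells (125 nM–100 uM final, 7 points); FCCP then rotenone/antimycin A added. Oxygen consumption read every 6 min (3 min mix, 3 min measure) for 72 min. Inhibited-state OCR fitted against DMSO.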

[2] = CCTE_Simmons_MITO_viability: CellTiter-Glo Viability Assessment for CCTE's HepG2 Seahorse XF Respirometric Screening Assay [post-hoc], Simmons Lab (AID 2284007; active = hit-call score of the fitted dose curve at least 0.9, where 1 is the maximum)
Outline: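 After the Seahorse oxygen-consumption sequence (basal, FCCP, rotenone/antimycin A; 72 min total), HepG2 viability was scored as ATP content by bioluminescence. Chemicals ran at seven concentrations up to 100 uM final for 90 min.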

[3] = CCTE_Harrill_HTTr_Viability_MCF7: CCTE's 6-hour Cell Viability Assessment for the High-Throughput Transcriptomics (HTTr) Platform, in MCF-7 cells cultured in DMEM + 10% fetal bovine serum, Harrill Lab (AID 2284010)
Outline: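 Cells were dosed with chemicals in an eight-point dilution series, imaged 6 hours later for propidium iodide uptake, and the endpoint was analyzed by bidirectional fitting against DMSO as negative control.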

[4] = CCTE_Harrill_HTTr_Apoptosis_MCF7: CCTE's 6-hour Apoptosis Assessment for the High-Throughput Transcriptomics (HTTr) Platform, in MCF-7 cells cultured in DMEM + 10% fetal bovine serum, Harrill Lab (AID 2284011)
Outline: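 Apoptosis in MCF-7 cells grown in DMEM with 10% fetal bovine serum was scored after a six hour exposure by high content imaging of caspase-3/7 activation (CellEvent Caspase 3/7 Green), with DMSO serving as negative control and baseline.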

[5] = CCTE_Harrill_HTTr_CellCount_MCF7: CCTE's Cell Proliferation Assessment for the High-Throughput Transcriptomics (HTTr) Platform, Harrill Lab (AID 2284012; active = hit-call score of the fitted dose curve at least 0.9, where 1 is the maximum;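 also: count of Hoechst-stained nuclei per well by high-content imaging in MCF-7 cells; cells exposed to compound for six hours; intended direction is loss of nuclei count meaning fewer cells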)
Outline: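 Chemicals in eight-point dilution series are added to MCF-7 cells for six hours, nuclei are stained with Hoechst and imaged, and per-well nuclei counts are fitted in both directions relative to DMSO controls.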

[6] = CCTE_Shafer_MEA_acute_spike_number: CCTE's Neural Acute Assay for Total Number of Spikes, Shafer Lab (AID 2284008);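 as to AC50: curve fitted for decrease in spike count so AC50 reflects inhibitors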
Outline: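 Using an adaptive detector set to 8x rms noise, spikes were counted in 40-min windows before and after compound addition (0.03-40 uM) to rat cortical networks at 37 C; the well-level change from baseline was analysed relative to DMSO.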

[7] = CCTE_Shafer_MEA_acute_firing_rate_mean: CCTE's Neural Acute Assay for Mean Firing Rate, Shafer Lab (AID 2284009);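 also: analyzed for loss of signal so actives lower firing rate relative to DMSO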
Outline: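 Percent change in well-mean firing rate was derived from extracellular spikes detected at 8x rms noise (300-5000 Hz band-pass) before and after a 40-min compound exposure. Cultures were primary rat cortical neurons, tested at 0.03-40 uM.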

[8] = CCTE_Shafer_MEA_acute_burst_number: CCTE's Neural Acute Assay for Single-Electrode Bursts, Shafer Lab (AID 2284013)
Outline: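 Spontaneous network activity of primary rat cortical neurons was recorded extracellularly on microelectrode arrays at 37 C, with 40-min periods before and during exposure to 0.03-40 uM compound on DIV 13 or 15.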

[9] = CCTE_Shafer_MEA_acute_burst_duration_mean: CCTE's Neural Acute Assay for Mean Burst Duration, Shafer Lab (AID 2284014);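 also: hits are decreases in mean burst duration relative to DMSO controls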
Outline: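 Read-out is the per-well percent change in mean burst duration (first to last spike within a single-electrode burst) between 40-min recordings before and after compound. Cultures were primary rat cortical neurons on MEAs, dosed at 0.03-40 uM on DIV 13 or 15.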

[10] = CCTE_Shafer_MEA_acute_per_burst_spike_number_mean: CCTE's Neural Acute Assay for Average Number of Spikes Per Burst, Shafer Lab (AID 2284015);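 also: hits are decreases in mean spikes per burst versus baseline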
Outline: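 Primary rat cortical neurons on 48-well MEA plates, treated on DIV 13 or 15 at 0.03-40 uM. Spontaneous activity recorded 40 min before and 40 min after compound at 37 C; percent change in mean spikes per single-electrode burst per well, fitted in the loss direction versus DMSO.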

[11] = CCTE_Shafer_MEA_acute_interburst_interval_mean: CCTE's Neural Acute Assay for Mean Interburst Interval, Shafer Lab (AID 2284016);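 also: percent change of mean interburst interval versus each well's own pre-dose baseline; curves fitted for decrease in interburst interval relative to DMSO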
Outline: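 Primary rat cortical neurons on 16-electrode MEA wells were recorded 40 min at baseline on DIV 13 or 15, then 40 min after compound (0.03-40 uM), at 37 C. Value is percent change in mean interburst interval per well, DMSO as negative control.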

[12] = CCTE_Shafer_MEA_acute_burst_percentage_mean: CCTE's Neural Acute Assay for Percentage of Spikes in a Burst, Shafer Lab (AID 2284017);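 as to AC50: curve fitted for loss of signal so potency reflects decreased burst percentage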
Outline: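 Primary rat cortical neurons on 16-electrode MEA wells; 40 min baseline recorded at DIV 13 or 15, then 40 min after compound (0.03-40 uM) at 37 C. Well-mean fraction of spikes in single-electrode bursts; percent change from baseline, DMSO as negative control.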

[13] = CCTE_Shafer_MEA_acute_burst_percentage_std: CCTE's Neural Acute Assay for Standard Deviation of Burst Percentage, Shafer Lab (AID 2284018);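 also: fitted in the negative direction so actives lower burst percentage SD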
Outline: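 Value is percent change from baseline in the across-electrode SD of spikes-in-bursts percentage, wells with >/= 10 active electrodes. Acute 40-min exposure to 0.03-40 uM on DIV 13 or 15 rat cortical cultures, recorded at 37 C after 40-min baseline.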

[14] = CCTE_Shafer_MEA_acute_per_network_burst_spike_number_mean: CCTE's Neural Acute Assay for Average Number of Spikes in a Network Burst, Shafer Lab (AID 2284019);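 as to AC50: curve fitted for loss of signal so actives reduce spikes per network burst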
Outline: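 Read-out is mean spike count per network burst, taken as percent change between a 40-min pre-exposure and a 40-min post-exposure recording per well. Rat primary cortical neurons on MEAs at 37 C, DIV 13 or 15; compounds at 0.03-40 uM.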

[15] = CCTE_Shafer_MEA_acute_per_network_burst_spike_number_std: CCTE's Neural Acute Assay for Standard Deviation of Number of Spikes in a Network Burst, Shafer Lab (AID 2284020);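 also: fitted for decrease in spike-number SD versus DMSO so actives lower it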
Outline: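 Spontaneous network activity of primary rat cortical neurons is recorded extracellularly before and after a 40-min compound exposure (0.03-40 uM) at 37 C. The endpoint is the well's percent change in burst spike-number SD.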

[16] = CCTE_Shafer_MEA_acute_per_network_burst_electrodes_number_mean: CCTE's Neural Acute Assay for Mean Number of Electrodes in a Network Burst, Shafer Lab (AID 2284021);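 also: curves fitted for decreases only so hits reduce electrodes per burst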
Outline: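 Percent change from baseline in average electrode count per network burst, rat cortical cultures on 48-well MEAs; 40-min recordings each side of exposure, DIV 13 or 15; threshold 8x rms noise; DMSO as negative control.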

[17] = CCTE_Shafer_MEA_acute_network_burst_percentage: CCTE's Neural Acute Assay for Percentage of Network Bursts, Shafer Lab (AID 2284022);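 also: curves fitted for loss so actives lower network burst percentage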
Outline: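 On DIV 13 or 15, at least three wells of rat cortical neurons per compound are dosed at 0.03-40 uM. Spontaneous firing is detected at 8x rms noise for 40 min before and after dosing at 37 C. The percent change in network-burst spike share is reported.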

[18] = CCTE_Shafer_MEA_acute_cross_correlation_area: CCTE's Neural Acute Assay for Area of Cross Correlation, Shafer Lab (AID 2284024);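 also: area under pooled inter-electrode spike cross-correlation near zero lag as percent change from own baseline; curves fitted for loss of cross-correlation area so actives lower synchrony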
Outline: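 Extracellular recordings from cultured rat cortical neurons measure network synchrony as cross-correlation area; each well's post-compound value (0.03-40 uM, 40 min) is compared with its own 40 min baseline to give percent change.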

[19] = CCTE_Shafer_MEA_acute_cross_correlation_HWHM: CCTE's Neural Acute Assay for Cross Correlation at Half Width at Half Maximum, Shafer Lab (AID 2284026);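 also: percent change per well from pre-dose baseline in spike cross-correlogram half width; hits are a decrease in cross-correlogram half width relative to DMSO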
Outline: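 Percent change in cross-correlogram half width at half maximum, narrower meaning more synchrony, was derived per well from paired 40-min recordings before and during exposure to 0.03-40 uM compound in rat cortical cultures at 37 C.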

[20] = CCTE_Shafer_MEA_acute_synchrony_index: CCTE's Neural Acute Assay for Synchrony, Shafer Lab (AID 2284027);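 also: fitted for loss of signal so actives lower synchrony relative to DMSO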
Outline: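 Readout is percent change in the unitless network synchrony index (0 low, 1 high) between a 40-min baseline and a 40-min recording in compound. Cultures were primary rat cortical neurons on MEAs, treated at 0.03-40 uM on DIV 13 or 15.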

Measured: AC50

CCCCOC(=O)[C@@H](C)Oc1ccc(Oc2ccc(C#N)cc2F)cc1
inactive: [1] | [2] | [3] | [4]

CCCSP(=O)(OCC)Oc1ccc(Br)cc1Cl (stereo unspecified)
inactive: [1] | [3] | [4] | [5]

C[N+]1(C)CCCCC1
not listed: [1] | [2]
inactive: all other assays above

C#CCC1=C(C)C(OC(=O)C2C(C=C(C)C)C2(C)C)CC1=O (stereo unspecified)
inactive: [1] | [2] | [3] | [10] | [11] | [14] | [18] | [19]
active: [6] 27.4 µM | [7] 27.4 µM | [8] 13.3 µM | [9] 15.5 µM | [12] 12.7 µM | [13] 19.9 µM | [15] 19.9 µM | [16] 5.78 µM | [17] 14.6 µM | [20] 17.8 µM

CCOP(=S)(OCC)Oc1ccc2c(C)c(Cl)c(=O)oc2c1
active: [6] 1.85 µM | [7] 1.85 µM | [8] 1.94 µM | [10] 3.98 µM | [11] 4.19 µM | [12] 3.9 µM | [14] 1.99 µM | [15] 4.38 µM | [16] 4.12 µM | [17] 27.2 µM | [19] 2.38 µM | [20] 6.95 µM
inactive: [3] | [4] | [5] | [9] | [13] | [18]

CON=C(C(=O)OC)c1ccccc1CON=C(C)c1cccc(C(F)(F)F)c1
active: [1] 14.8 µM | [6] 0.183 µM | [7] 0.183 µM | [8] 0.191 µM | [10] 0.767 µM | [11] 4.19 µM | [12] 1.12 µM | [15] 0.59 µM | [16] 13.5 µM | [18] 0.162 µM | [19] 0.278 µM | [20] 2.25 µM
inactive: [2] | [3] | [4] | [9] | [13] | [14]

CCOP(=S)(Oc1cnc(C(C)(C)C)nc1)OC(C)C (stereo unspecified)
active: [6] 15.6 µM | [7] 15.5 µM | [10] 29.4 µM | [12] 35.6 µM | [14] 20 µM | [15] 28 µM | [16] 20 µM | [17] 24.6 µM | [19] 26.9 µM | [20] 31 µM
inactive: [1] | [2] | [3] | [8] | [9] | [11] | [13] | [18]

Nc1c(Cl)cc([N+](=O)[O-])cc1Cl
active: [11] 30.2 µM | [12] 20 µM | [13] 26.9 µM | [15] 37 µM | [16] 20 µM | [17] 26 µM | [20] 32.8 µM
not listed: [1] | [2]
inactive: all other assays above

Cc1ccn2nc(S(=O)(=O)Nc3c(F)cccc3F)nc2n1
not listed: [1] | [2] | [5]
inactive: all other assays above

CCC(CC)Nc1c([N+](=O)[O-])cc(C)c(C)c1[N+](=O)[O-]
inactive: [1] | [2] | [3] | [4]

CC1(C(=O)Nc2ccc(O)c(Cl)c2Cl)CCCCC1
inactive: [1] | [2] | [3] | [4]

CC(C)[C@H](C(=O)O[C@H](C#N)c1cccc(Oc2ccccc2)c1)c1ccc(Cl)cc1
active: [8] 0.928 µM | [12] 0.958 µM | [16] 0.0691 µM | [17] 0.962 µM | [19] 4.36 µM | [20] 1.01 µM
not listed: [1] | [2] | [5]
inactive: all other assays above

CN(C)[C@@H]1C(=O)C(C(N)=O)=C(O)[C@@]2(O)C(=O)C3=C(O)c4c(O)cccc4[C@@](C)(O)[C@H]3[C@H](O)[C@@H]12
not listed: [2] | [4]
inactive: all other assays above
